35 molecules from paper PMC5540273 (PLoS ONE, 2017) can be followed below.
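Also: KINOMEscan kinase panel screen.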

This test deals with T1, PIP5K2C.
T1 construct: gene PIP4K2C
Conditions: concentration: 1 μM, replicates: in singlicate; n = 1.
As to `Clc1cc(Nc2ncnc3cc[nH]c23)ccc1OCc1ccccn1`, the “%Inh” value was found to be 8%.

On to `COc1cc2ncnc(Nc3ccc(OCc4ccccc4Br)c(Cl)c3)c2cc1OC.Cl` [GI261590], for which the “%Inh” value was found to be 41%.

With `CCCc1ccc(S(=O)(=O)NC2CCN(c3ccnc(Nc4ccc(OC)cc4)n3)C2)cc1` (centres unmarked) [GSK1379737], the “%Inh” value was found to be 66%.

For the molecule `C[C@H]1CC[C@@H](C(=O)Nc2ccccc2)CN1c1cc(-c2ccc3c(N)n[nH]c3c2)nc(N)n1` [GSK2283293], the “%Inh” value amounted to 15%.

As to `Fc1ccc(Nc2nccc(-c3c(-c4ccc(Cl)cc4)nn4ncccc34)n2)cc1F` [GW829058], the “%Inh” value worked out at 20%.

As for `COc1ccc(-c2oc3ncnc(N)c3c2-c2ccc(OC)cc2)cc1` [SB-589132], the “%Inh” value is 63%.

As to `Nc1nc(-c2ccc3c(N)n[nH]c3c2)cc(N2CCC[C@@H](C(=O)Nc3ccccc3)C2)n1.O=C(O)C(F)(F)F.O=C(O)C(F)(F)F` [GSK2288359], the “%Inh” value came out at 31%.

In the case of `CS(=O)(=O)CCNCc1ccc(-c2ccc3ncnc(Nc4ccc(OCc5ccccc5)c(Cl)c4)c3c2)o1.Cl` [GW574783], the “%Inh” value amounted to 29%.

Turning to `CNc1nccc(-c2c(-c3ccc(F)cc3)ncn2C2CCN(C)CC2)n1` [SB-222903], the “%Inh” value came to 90%.

As for `Cl.O=S(=O)(c1cccc(F)c1)c1ccc(Nc2ncnc3cc(Br)sc23)cc1Cl` [GSK306886], the “%Inh” value is 60%.

With `Cl.c1ccc(Cn2ccc3cc(Nc4ncnc5ccccc45)ccc32)cc1` [GW275568], the “%Inh” value stood at 25%.

Consider `FC(F)(F)c1ccc(-c2cc(-c3c[nH]nc3-c3ccccn3)ccn2)cc1` [GW599550], for which the “%Inh” value was 59%.

Turning to `CC(C)(C)c1ccc(-n2cnc3c(N)ncnc32)cc1` [SKF-97263], the “%Inh” value stood at 27%.

As to `Nc1nccc2scc(-c3ccc4c(c3)CCN4C(=O)Cc3cc(F)ccc3F)c12` [GSK2587663], the “%Inh” value is 13%.

As for `NC(=O)c1sc(-n2cnc3ccccc32)cc1OCc1ccccc1F` [GSK1024306], the “%Inh” value was found to be 8%.

On to `O=C(NCCCN1CCCC1=O)c1cnc(NCc2cc(Cl)ccc2Cl)nc1NC1CCNCC1`, for which the “%Inh” value is given as 2%.

As to `CN1CCC(n2cnc(-c3ccc(F)cc3)c2-c2ccnc(NC3CCNCC3)n2)CC1` [SB-229482], the “%Inh” value was 95.2%.

Take `O=C(Nc1n[nH]c2nc(-c3ccco3)c(Br)cc12)c1ccc(CN2CCCC2)cc1.O=C(O)[C@H](O)[C@@H](O)C(=O)O` [SB-742352]: the “%Inh” value was found to be 0%.

As for `FC(F)(F)c1ccc(-c2nn3ncccc3c2-c2ccnc(Nc3cccc(C(F)(F)F)c3)n2)cc1` [GW828205], the “%Inh” value is listed as 3%.

`COc1ccc(NC(=O)Nc2ccc(C)c(-c3ccc(C(=O)Nc4ccncc4)cc3)c2)cc1` [GSK1398475]: the “%Inh” value turned out to be 0%.

Regarding `Cl.Fc1ccccc1COc1ccc(Nc2ncnc3ccc(-c4nnc(C(F)(F)F)o4)cc23)cc1Cl` [GW424170], the “%Inh” value amounted to 7%.

`CCC(CC)(CC)n1cnc2c(N)ncnc21` [SKF-97620]: the “%Inh” value is 0%.

Turning to `Cn1ccc2ncnc(Oc3ccc(NC(=O)Nc4cccnc4)c(Cl)c3)c21`, the “%Inh” value was 0%.

Consider `Cl.c1ccc(Cn2ncc3cc(Nc4ncnc5ccccc45)ccc32)cc1` [GW273749], for which the “%Inh” value is recorded as 0%.

As to `Cc1ccc(O)cc1Nc1cc(C(F)(F)F)nc2ccc(-c3ccncc3)cc12` [GW630823], the “%Inh” value is reported as 0%.

Consider `Cn1ccc2ncnc(Nc3ccc(Oc4cccc(Cl)c4)c(Cl)c3)c21`, for which the “%Inh” value stood at 22%.

As for `Clc1ccc(-c2cc(-c3c[nH]nc3-c3ccccn3)ccn2)cc1` [GW681251], the “%Inh” value turned out to be 39%.

Turning to `COC(=O)c1cccc(NC(=O)NCCNc2ccnc(Nc3ccc(F)cc3)n2)c1` [GSK1379883], the “%Inh” value turned out to be 22%.

With `C[C@@H]1CCN(C(=O)CO)C[C@@H]1N(C)c1ncnc2[nH]ccc12`, the “%Inh” value stood at 0%.

As for `COc1ccc(NC(=O)c2ccc(-c3cc(-c4nnc(C)o4)ccc3C)cc2)cc1` [GW595885], the “%Inh” value was 4%.

Take `CC(C)N1CCC(n2cnc(-c3ccc(F)cc3)c2-c2ccnc(N)n2)CC1` [SB-223132]: the “%Inh” value worked out at 62%.

As to `Oc1ccc2ncnc(Nc3ccc(OCc4ccccc4)cc3)c2c1` [GI262866], the “%Inh” value worked out at 40%.

Regarding `CC(=O)Nc1n[nH]c2ncc(-c3ccccc3)cc12` [SB-548492], the “%Inh” value is reported as 0%.

Turning to `CCc1nc(-c2cccc(C)c2)c(-c2ccnc(NC(=O)c3ccccc3)c2)s1`, the “%Inh” value stood at 99.1%.

Consider `OCCOCCn1ccc2ncnc(Nc3ccc(Oc4cccc(Cl)c4)c(Cl)c3)c21`, for which the “%Inh” value worked out at 30%.
